Measurements taken from PubChem BioAssay (Tox21).
Values joined by “and” are separate entries in the source; they are usually repeats but may differ in a detail not shown here. Equal entries are not always repeated. Inconclusive results are not listed. Where a structure was tested more than once in an assay, its records may differ in their call. Active and inactive are the calls of the source. Unless noted, calls follow the shape of the full dose curve. Numbered stars: 1 amine (or outer) side, 2 acyl side, 3 side chain; on linkers, the order of the positions; unused ones are H or OH. Bridge positions count the residues as written; N and C are the ends. Square brackets hold non-standard residues; d marks the D form. Peptide text beside a SMILES is read from it. I, II: the chains in the order shown. Actinocin(9to1) = Cc1c2oc3c(C)ccc(C(=O)[*:1])c3nc-2c(C(=O)[*:2])c(N)c1=O; NMeV = CN[C@H](C(=O)O)C(C)C; Sar = CNCC(=O)O

Assays:
[1] = Nuclear factor erythroid 2-related factor 2/antioxidant responsive element (Nrf2/ARE) small molecule agonists: qHTS cell viability counter screen in human keratinocytes (AID 1919968; active = well fitted curve in the direction sought with a large enough effect in the repeat runs; an effect the other way counts as inactive or inconclusive; also: nearly all actives have a fitted effect of over 55% in size; also: potency is read from the fitted curve at half-maximal effect)
Outline: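 Parallel cytotoxicity read: KeratinoSens HaCaT cells, compound treatment 23 h, viability by CellTiter-Fluor fluorescence 1 h post-reagent.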

[2] = Nuclear factor erythroid 2-related factor 2/antioxidant responsive element (Nrf2/ARE) small molecule agonists: luciferase reporter gene qHTS assay in human keratinocytes (AID 1919969); also: nearly all actives have a fitted effect of over 35% in size; also: potency is read from the fitted curve at half-maximal effect
[3] = target: KiSS-1 receptor (Homo sapiens) (UniProt Q969F8); assay: Human kisspeptin (KISS1R) small molecule agonists, calcium flux assay in KISS1R-HEK293 cells (AID 1920064; active = well fitted curve in the direction sought with a large enough effect in the repeat runs; an effect the other way counts as inactive or inconclusive)
Sequence of KiSS-1 receptor (Homo sapiens) (Q969F8 whole entry, looked up): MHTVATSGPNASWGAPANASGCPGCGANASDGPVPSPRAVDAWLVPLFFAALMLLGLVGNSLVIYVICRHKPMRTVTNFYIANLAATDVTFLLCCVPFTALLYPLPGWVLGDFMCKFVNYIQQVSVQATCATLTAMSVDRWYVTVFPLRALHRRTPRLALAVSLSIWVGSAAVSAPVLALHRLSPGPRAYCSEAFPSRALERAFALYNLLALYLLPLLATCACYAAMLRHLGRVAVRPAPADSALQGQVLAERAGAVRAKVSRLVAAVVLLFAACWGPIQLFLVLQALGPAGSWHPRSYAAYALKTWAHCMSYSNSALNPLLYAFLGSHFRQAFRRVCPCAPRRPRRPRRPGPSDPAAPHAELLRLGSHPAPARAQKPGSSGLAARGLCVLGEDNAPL
Outline: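 Triplicate 15-concentration series were applied to dye-loaded human KISS1R HEK293 cells, and agonist-evoked calcium fluorescence was captured for 3 min.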

[4] = G protein-coupled receptor (GPCR) small molecule agonists, calcium flux assay: HEK293 wild type cell line counter screen (AID 1920065)
Outline: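 Non-specific calcium responders were flagged by adding DMSO-dissolved compounds to dye-loaded cells and reading 480/540 nm fluorescence each second for 3 min; ATP served as positive control.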

[5] = p53 small molecule agonists, cell-based qHTS assay with human liver microsomes (AID 1963577)
Outline: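 p53RE-bla cells, 4,000/well, compound added after 5 h, with human liver microsomes 0.5 mg/mL and NADPH 0.5 mg/mL final; 16 h at 37 C, then LiveBLAzer 2 h RT, fluorescence.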

[6] = p53 small molecule agonists, cell-based qHTS assay with rat liver microsomes (AID 1963578)
Outline: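 p53RE-bla cells, 4,000/well, pre-incubated 5 h, then given compounds plus rat liver microsomes (0.5 mg/mL final) and NADPH (0.5 mg/mL final). Incubation 16 h at 37 C; beta-lactamase reporter read by LiveBLAzer fluorescence after 2 h at room temperature.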

[7] = p53 small molecule agonists, cell-based qHTS assay with human liver microsomes: qHTS cell viability counter screen (AID 1963579); also: nearly all actives have a fitted effect of over 45% in size
Outline: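 p53RE-bla cells, 4,000/well, dosed 5 hours after plating, with human liver microsomes (0.5 mg/mL final) plus NADPH (0.5 mg/mL final), 16 hours at 37 C. Viability read as CellTiter-Glo luminescence after 30 min at room temperature.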

[8] = p53 small molecule agonists, cell-based qHTS assay with rat liver microsomes: qHTS cell viability counter screen (AID 1963580); also: nearly all actives have a fitted effect of over 45% in size
Outline: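 Cytotoxicity counter screen: intracellular ATP measured by CellTiter-Glo luminescence in the same wells as the beta-lactamase reporter read, on HCT-116 p53RE-bla cells exposed 16 h at 37 C to compounds with rat liver microsomes and NADPH, each 0.5 mg/mL final.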

[9] = p53 small molecule agonists, cell-based qHTS assay (AID 1963582; active = well fitted activation curve with a large enough effect in the signal ratio in the repeat runs, not every such curve was filed as active; the % refers to the signal ratio; also: potency is read from the fitted curve at half-maximal effect)
Outline: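 Beta-lactamase reporter cells (p53RE-bla) treated with compounds for 16 h at 37 C; FRET substrate, 2 h, room temperature; fluorescence intensity.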

[10] = target: 5-hydroxytryptamine receptor 2A (Homo sapiens) (UniProt P28223); assay: 5-hydroxytryptamine receptor 2A (HTR2A) small molecule antagonists, cell-based qHTS assay (AID 1963586); also: nearly all actives have a fitted effect of over 45% in size; also: potency is read from the fitted curve at half-maximal effect
Sequence of 5-hydroxytryptamine receptor 2A (Homo sapiens) (P28223 whole entry, looked up): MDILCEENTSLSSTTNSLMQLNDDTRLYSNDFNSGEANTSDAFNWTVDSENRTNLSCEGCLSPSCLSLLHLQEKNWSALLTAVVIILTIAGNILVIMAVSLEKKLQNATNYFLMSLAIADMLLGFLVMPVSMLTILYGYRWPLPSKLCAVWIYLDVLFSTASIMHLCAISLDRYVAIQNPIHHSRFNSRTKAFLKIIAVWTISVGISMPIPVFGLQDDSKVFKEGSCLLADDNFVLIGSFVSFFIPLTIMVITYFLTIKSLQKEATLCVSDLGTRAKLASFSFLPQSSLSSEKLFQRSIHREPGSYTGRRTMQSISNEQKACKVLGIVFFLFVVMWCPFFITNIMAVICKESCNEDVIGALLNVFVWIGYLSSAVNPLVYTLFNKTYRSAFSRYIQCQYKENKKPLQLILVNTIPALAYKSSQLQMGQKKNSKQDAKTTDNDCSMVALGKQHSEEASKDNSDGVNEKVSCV
Outline: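 CHO cells stably expressing human HTR2A were plated for 18 h at 37 C, then loaded with calcium dye for 1 h. Compounds were preincubated 5 min at room temperature before DOI (4 nM solution) was added. Kinetic fluorescence was read for 3 min.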

[11] = target: 5-hydroxytryptamine receptor 2A (Homo sapiens) (UniProt P28223); assay: 5-hydroxytryptamine receptor 2A (HTR2A) small molecule agonists, cell-based qHTS assay (AID 1963587); also: nearly all actives have a fitted effect of over 30% in size
Outline: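 CHO cells stably expressing human HTR2A, plated 18 h, loaded with calcium dye 1 h at 37 C. Agonist mode: compounds added and intracellular calcium fluorescence recorded kinetically for 2 min at 1 sec intervals.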

[12] = target: Muscarinic acetylcholine receptor M1 (Homo sapiens) (UniProt P11229); assay: Cholinergic receptor muscarinic 1 (CHRM1) small molecule antagonists, cell-based qHTS assay (AID 1963588); also: nearly all actives have a fitted effect of over 40% in size
Sequence of Muscarinic acetylcholine receptor M1 (Homo sapiens) (P11229 whole entry, looked up): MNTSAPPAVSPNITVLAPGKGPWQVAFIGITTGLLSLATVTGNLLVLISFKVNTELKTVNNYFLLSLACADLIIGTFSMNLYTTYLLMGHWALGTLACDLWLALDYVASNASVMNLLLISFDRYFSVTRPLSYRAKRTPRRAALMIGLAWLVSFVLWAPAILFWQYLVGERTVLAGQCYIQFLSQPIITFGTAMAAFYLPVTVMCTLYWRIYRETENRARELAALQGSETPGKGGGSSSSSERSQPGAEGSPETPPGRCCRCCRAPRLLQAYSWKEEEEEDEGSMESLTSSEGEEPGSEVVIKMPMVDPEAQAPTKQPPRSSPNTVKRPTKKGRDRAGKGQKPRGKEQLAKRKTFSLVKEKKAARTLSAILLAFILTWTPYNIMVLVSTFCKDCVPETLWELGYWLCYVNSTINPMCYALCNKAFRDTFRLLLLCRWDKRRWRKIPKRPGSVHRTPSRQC
Outline: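 Compounds were tested at 15 concentrations in three independent runs. Dye-loaded CHRM1-CHO cells were exposed 5 min at room temperature before stimulation by acetylcholine added at 50nM. Intracellular calcium was read kinetically on FDSS for 3 min.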

[13] = target: Muscarinic acetylcholine receptor M1 (Homo sapiens) (UniProt P11229); assay: Cholinergic receptor muscarinic 1 (CHRM1) small molecule agonists, cell-based qHTS assay (AID 1963589); also: nearly all actives have a fitted effect of over 35% in size; also: potency is read from the fitted curve at half-maximal effect
Outline: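 qHTS, 15-point titration, 3 independent runs: compounds pin-transferred onto dye-loaded CHRM1-CHO cells (human M1), calcium fluorescence followed every second to detect agonism.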

[14] = cAMP Responsive Elements (CRE) small molecule antagonists, cell-based qHTS assay (AID 1963591; active = well fitted inhibition curve with a large enough effect in the signal ratio in the repeat runs, not every such curve was filed as active; the % refers to the signal ratio)
Outline: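 Fluorescence intensity from cleaved LiveBLAzer B/G substrate (2 h, room temperature) quantified CRE-bla activity in HEK 293T cells exposed 3 h to compound with 0.25 uM final NKH477.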

[15] = target: Beta-2 adrenergic receptor (Homo sapiens) (UniProt P07550); assay: Adrenergic beta2 receptor (ADRB2) small molecule antagonists, cell-based qHTS assay (AID 1963592); also: series mostly up to about 92 µM; nearly all actives have a fitted effect of over 50% in size
Sequence of Beta-2 adrenergic receptor (Homo sapiens) (P07550 whole entry, looked up): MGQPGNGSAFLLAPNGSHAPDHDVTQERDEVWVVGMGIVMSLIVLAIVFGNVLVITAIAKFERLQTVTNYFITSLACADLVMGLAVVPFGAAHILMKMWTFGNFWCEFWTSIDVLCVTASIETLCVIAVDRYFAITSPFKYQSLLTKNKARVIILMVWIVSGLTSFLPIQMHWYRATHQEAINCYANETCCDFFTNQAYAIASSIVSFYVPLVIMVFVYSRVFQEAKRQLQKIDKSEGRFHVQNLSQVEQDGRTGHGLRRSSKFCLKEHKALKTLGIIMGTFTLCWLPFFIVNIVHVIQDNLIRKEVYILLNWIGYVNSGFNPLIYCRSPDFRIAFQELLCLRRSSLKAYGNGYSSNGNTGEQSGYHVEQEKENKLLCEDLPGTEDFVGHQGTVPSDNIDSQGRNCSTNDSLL
Outline: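 Assay format: CHO-ADRB2 cells, 18-20hr seeding at 37C/5% CO2, then compound plus 1nM isoproterenol agonist mix for 0.5hr RT. Homogeneous time-resolved fluorescence cAMP detection after 1hr, expressed as 665/615 nm ratio.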

[16] = target: Beta-2 adrenergic receptor (Homo sapiens) (UniProt P07550); assay: Adrenergic beta2 receptor (ADRB2) small molecule agonists, cell-based qHTS assay (AID 1963593);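 also: CHO cells stably overexpressing human ADRB2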
Outline: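 CHO cells stably over-expressing ADRB2 were plated overnight at 37C, then dosed with compounds plus a stimulation mix containing 100uM IBMX and 25uM Ro-20-1724 for 0.5hr at room temperature. cAMP was measured by HTRF competition, 1hr.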

[17] = target: D(2) dopamine receptor (Homo sapiens) (UniProt P14416); assay: Dopamine D2 receptor (DRD2) small molecule agonists, cell-based qHTS assay (AID 1963594); also: nearly all actives have a fitted effect of over 35% in size
Sequence of D(2) dopamine receptor (Homo sapiens) (P14416 whole entry, looked up): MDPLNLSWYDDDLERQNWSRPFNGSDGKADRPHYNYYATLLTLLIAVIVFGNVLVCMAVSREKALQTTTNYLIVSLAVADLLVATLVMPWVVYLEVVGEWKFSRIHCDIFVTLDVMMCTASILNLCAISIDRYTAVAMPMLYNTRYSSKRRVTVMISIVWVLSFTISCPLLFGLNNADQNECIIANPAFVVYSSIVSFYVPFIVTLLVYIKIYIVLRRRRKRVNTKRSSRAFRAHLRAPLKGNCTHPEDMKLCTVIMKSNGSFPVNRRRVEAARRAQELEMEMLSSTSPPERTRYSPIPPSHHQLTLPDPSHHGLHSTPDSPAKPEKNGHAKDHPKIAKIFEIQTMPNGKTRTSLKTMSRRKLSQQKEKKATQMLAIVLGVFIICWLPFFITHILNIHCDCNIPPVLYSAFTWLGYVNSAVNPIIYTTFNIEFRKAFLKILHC
Outline: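 HEK293 cells stably expressing human DRD2, pre-treated with PDE inhibitor Ro20-1724 (0.1 mM final) and compound 10 min at room temperature, then stimulated with NKH477 (200nM […]) for 30 min. cAMP read by HTRF (665/620 nm).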

[18] = target: D(2) dopamine receptor (Homo sapiens) (UniProt P14416); assay: Dopamine D2 receptor (DRD2) small molecule antagonists, cell-based qHTS assay (AID 1963595; active = well fitted inhibition curve with a large enough effect in the signal ratio in the repeat runs, with a control signal flat; the % refers to the signal ratio; also: potency is read from the fitted curve at half-maximal effect)
Outline: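 HEK293 cells stably expressing DRD2, preincubated with 0.1 mM Ro20-1724 and compounds 10 min, were stimulated with 200 nM NKH477 plus 12 nM quinpirole for 30 min at room temperature; cAMP measured by HTRF (665/620 nm).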

[19] = p53 small molecule agonists, cell-based qHTS assay: qHTS cell viability counter screen (AID 1963581); also: nearly all actives have a fitted effect of over 45% in size
Outline: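 Multiplexed with the reporter read, a CellTiter-Glo step (30 min, room temperature) gauges ATP-based viability of HCT-116 p53RE-bla cells after 16 h compound incubation at 37 C.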

[20] = cAMP Responsive Elements (CRE) small molecule agonists, cell-based qHTS assay (AID 1963590)
Outline: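 Quantitative HTS for CRE agonists: HEK 293T CRE-bla cells, overnight plating, 3 h compound incubation at 37 C/5% CO2, then 2 h room-temperature LiveBLAzer B/G FRET substrate loading.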

Measured: Potency

O=C(O)CCS
active: [10] 3.41 µM
not listed: [19] | [20]
inactive: all other assays above

OCCCCl
not listed: [9] | [18]
inactive: all other assays above

CC(=O)S[C@H](C(=O)N[C@H]1Cc2ccccc2[C@H]2CCC[C@@H](C(=O)O)N2C1=O)C(C)C
not listed: [9]
inactive: all other assays above

CC(=O)c1ccc2ccccc2c1
not listed: [12] | [20]
inactive: all other assays above

CCOC(C)(C)C
not listed: [7] | [9] | [20]
inactive: all other assays above

CC1(C)C2=CCCC(C)(C)[C@]23CC[C@H]1C3
not listed: [10]
inactive: all other assays above

Nc1cc(S(=O)(=O)O)cc2cc(S(=O)(=O)O)cc(O)c12
not listed: [9] | [12] | [16] | [17] | [18] | [19]
inactive: all other assays above

Cc1cc(CCC(=O)OCCOCCOCCOC(=O)CCc2cc(C)c(O)c(C(C)(C)C)c2)cc(C(C)(C)C)c1O
not listed: [14] | [16] | [20]
inactive: all other assays above

CN1CCc2cccc3c2[C@H]1Cc1ccc(O)c(O)c1-3
1.51 µM (active) and inactive: [10]
active: [1] 30.9 µM and 22.8 µM
not listed: [8] | [12] | [15] | [16] | [17]
inactive: all other assays above

c1coc(CNc2ncnc3nc[nH]c23)c1
not listed: [19]
inactive: all other assays above

COc1cc(C(=O)NCc2ccc(OCCN(C)C)cc2)cc(OC)c1OC
not listed: [11] | [18]
inactive: all other assays above

OCC1CCC(CO)CC1 (stereo unspecified)
not listed: [6]
inactive: all other assays above

COc1cc(OC)nc(O[C@H](C(=O)O)C(OC)(c2ccccc2)c2ccccc2)n1
not listed: [8] | [16]
inactive: all other assays above

CC(=O)O[C@@H]1C[C@@H]2CC[C@@]1(C)C2(C)C
not listed: [13]
inactive: all other assays above

CCCCc1ccc2cccc(S(=O)(=O)O)c2c1
not listed: [8] | [15]
inactive: all other assays above

C=CC(=O)NC(C)C
not listed: [13] | [20]
inactive: all other assays above

Cc1c2oc3c(C)ccc(C(=O)N[C@@H]4C(=O)N[C@H](C(C)C)C(=O)N5CCC[C@H]5C(=O)N(C)CC(=O)N(C)[C@@H](C(C)C)C(=O)O[C@@H]4C)c3nc-2c(C(=O)N[C@@H]2C(=O)N[C@H](C(C)C)C(=O)N3CCC[C@H]3C(=O)N(C)CC(=O)N(C)[C@@H](C(C)C)C(=O)O[C@@H]2C)c(N)c1=O (I: T[dV]P[Sar][NMeV] / II: T[dV]P[Sar][NMeV]; ester I:1-I:C, II:1-II:C; linker I:N-II:N via Actinocin(9to1))
inactive: [3] | [4] | [5] | [6] | [8] | [15] | [17] | [18]
active: [1] 42.1 nM | [9] 2.2 nM
inactive and 42.2 nM (active): [2]

C[C@]12CC[C@H]3[C@@H](CCC4=CC(=O)CC[C@@]43C)[C@@H]1CC[C@@H]2C(=O)CO
not listed: [13] | [14] | [20]
inactive: all other assays above

C=CCCCCCCCCCCCC
active: [13] 245 nM
not listed: [8] | [14]
inactive: all other assays above

FC(F)(F)c1ccccc1
not listed: [12] | [16]
inactive: all other assays above

O=C(O)C(S)C(S)C(=O)O (stereo unspecified)
not listed: [16] | [19] | [20]
inactive: all other assays above

CC(C)=CCCC(C)CCOC(=O)C(C)C (stereo unspecified)
not listed: [7] | [20]
inactive: all other assays above

C=CCCCCCCCCC(=O)OCCCC
not listed: [7] | [20]
inactive: all other assays above

CC1(C)[C@@H]2CC[C@@]1(C)[C@H](O)C2
not listed: [7]
inactive: all other assays above

N#CC1(c2ccc(F)cc2)CCC(=O)CC1
not listed: [10] | [19]
inactive: all other assays above

CC(N)CN (stereo unspecified)
not listed: [5] | [6] | [12]
inactive: all other assays above

C[Si](C)O[Si](C)(C)O[Si](C)(C)O[Si](C)C
not listed: [5] | [16] | [20]
inactive: all other assays above

Cc1ccc(N(C)C)cc1
inactive and 133 nM (active): [10]
not listed: [4] | [19]
inactive: all other assays above

CC(C)(C)NCC(O)c1ccc(O)c(CO)c1 (stereo unspecified)
inactive: [1] | [2] | [3] | [4] | [19] | [9] | [17]
active: [18] 962 nM and 750 nM

OCC(CO)(CBr)CBr
not listed: [5] | [6] | [9] | [16] | [19]
inactive: all other assays above

CC(=O)CC(=O)Nc1ccccc1C
not listed: [5] | [19]
inactive: all other assays above
